Where “and” joins values, the source holds several entries; their conditions need not be identical. Equal entries are not always repeated. Among all 5,500 compounds or so, about 2,000 (36%) were called active. About 18% were inconclusive and are not listed. Rule as the data show it: active = normalized growth mostly below about 0.91 (no sharp cut-off); inconclusive = no clear call, values can overlap the other calls; inactive = mostly above about 0.92. This is one part of the list.
Test: chemical genetic growth profiling, strain panel (AID 1159580);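 also: tested at 20 µM; growth read once vehicle control cultures reached saturation at 30 °C; 1 = growth at the plate median or of vehicle wells; lower values mean less growth of the strain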
Settings: growth OD

Measured: normalized growth

CCCCCCCCC(=O)NCc1ccc(O)c(OC)c1
inactive: S. cerevisiae deletion strains, locus YJR075W, strain HOC1, active compounds read low 0.989 and 0.961 | S. cerevisiae deletion strains, locus YKL009W, strain mrt4, active compounds read low 0.955 | S. cerevisiae deletion strains, locus YKL068W, active compounds read low 0.986 | S. cerevisiae deletion strains, locus YKL085W, strain MDH1 (second series), active compounds read low 0.987 | S. cerevisiae deletion strains, locus YKL085W, strain MDH1, active compounds read low 0.987 | S. cerevisiae deletion strains, locus YKL160W, strain elf1, active compounds read low 0.985 | S. cerevisiae deletion strains, locus YKL190W, strain CNB1, active compounds read low 0.999 | S. cerevisiae deletion strains, locus YKR001C, strain vps1, active compounds read low 0.983 | S. cerevisiae deletion strains, locus YKR026C, strain gcn3, active compounds read low 0.979 | S. cerevisiae deletion strains, locus YKR091W, strain srl3, active compounds read low 0.999 | S. cerevisiae deletion strains, locus YLL001W, strain dnm1, active compounds read low 1 | S. cerevisiae deletion strains, locus YLL026W, active compounds read low 1 | S. cerevisiae deletion strains, locus YLL041C, strain sdh2, active compounds read low 1 | S. cerevisiae deletion strains, locus YLR027C, strain aat2, active compounds read low 1.01 | S. cerevisiae deletion strains, locus YLR039C, strain RIC1, active compounds read low 1 | S. cerevisiae deletion strains, locus YLR058C, strain SHM2, active compounds read low 0.984 | S. cerevisiae deletion strains, locus YLR102C, strain apc9, active compounds read low 0.987 | S. cerevisiae deletion strains, locus YLR113W, strain HOG1, active compounds read low 1.01 | S. cerevisiae deletion strains, locus YLR221C, strain rsa3, active compounds read low 1.01 | S. cerevisiae deletion strains, locus YLR258W, strain gsy2, active compounds read low 0.989 | S. cerevisiae deletion strains, locus YLR262C, strain YPT6 (second series), active compounds read low 1.02 | S. cerevisiae deletion strains, locus YLR262C, strain YPT6, active compounds read low 1.01 | S. cerevisiae deletion strains, locus YLR268W, strain sec22, active compounds read low 0.97 | S. cerevisiae deletion strains, locus YLR320W, strain mms22, active compounds read low 0.997 | S. cerevisiae deletion strains, locus YLR330W, strain CHS5, active compounds read low 0.985 | S. cerevisiae deletion strains, locus YLR342W, strain FKS1 (second series), active compounds read low 0.966 | S. cerevisiae deletion strains, locus YLR342W, strain FKS1, active compounds read low 1.03 | S. cerevisiae deletion strains, locus YLR357W, strain rsc2, active compounds read low 1.12 | S. cerevisiae deletion strains, locus YLR370C, strain arc18, active compounds read low 0.993 | S. cerevisiae deletion strains, locus YLR371W, strain rom2, active compounds read low 0.985 | S. cerevisiae deletion strains, locus YLR384C, strain iki3, active compounds read low 1 | S. cerevisiae deletion strains, locus YLR418C, strain cdc73, active compounds read low 0.989 | S. cerevisiae deletion strains, locus YML016C, strain PPZ1, active compounds read low 0.978 | S. cerevisiae deletion strains, locus YML032C, strain rad52, active compounds read low 0.97 | S. cerevisiae deletion strains, locus YML120C, strain ndi1, active compounds read low 0.992 | S. cerevisiae deletion strains, locus YML124C, strain tub3, active compounds read low 0.975 | S. cerevisiae deletion strains, locus YMR058W, strain fet3, active compounds read low 1 | S. cerevisiae deletion strains, locus YMR078C, strain ctf18, active compounds read low 0.977 | S. cerevisiae deletion strains, locus YMR125W, strain sto1, active compounds read low 1.05 | S. cerevisiae deletion strains, locus YMR129W, active compounds read low 1.02 | S. cerevisiae deletion strains, locus YMR205C, strain PFK2, active compounds read low 0.961 | S. cerevisiae deletion strains, locus YMR223W, strain ubp8, active compounds read low 0.965 | S. cerevisiae deletion strains, locus YMR231W, strain pep5, active compounds read low 1.01 | S. cerevisiae deletion strains, locus YMR263W, strain SAP30, active compounds read low 0.998 | S. cerevisiae deletion strains, locus YMR307W, strain GAS1, active compounds read low 1.07 and 0.979 | S. cerevisiae deletion strains, locus YNL067W, strain RPL9B, active compounds read low 0.995 | S. cerevisiae deletion strains, locus YNL071W, strain lat1, active compounds read low 0.976 | S. cerevisiae deletion strains, locus YNL128W, strain TEP1, active compounds read low 0.999 and 0.969 | S. cerevisiae deletion strains, locus YNL153C, strain GIM3, active compounds read low 0.997 | S. cerevisiae deletion strains, locus YNL175C, strain NOP13, active compounds read low 0.972 | S. cerevisiae deletion strains, locus YNL183C, strain NPR1, active compounds read low 0.93 | S. cerevisiae deletion strains, locus YNL197C, strain WHI3, active compounds read low 0.963 | S. cerevisiae deletion strains, locus YNL209W, strain ssb2, active compounds read low 0.995 | S. cerevisiae deletion strains, locus YNL224C, strain SQS1, active compounds read low 0.984 | S. cerevisiae deletion strains, locus YNL233W, strain BNI4, active compounds read low 0.988 | S. cerevisiae deletion strains, locus YNL248C, strain rpa49, active compounds read low 1.06 | S. cerevisiae deletion strains, locus YNL250W, strain rad50, active compounds read low 0.975 | S. cerevisiae deletion strains, locus YNL271C, strain bni1, active compounds read low 0.983 | S. cerevisiae deletion strains, locus YNL298W, strain CLA4, active compounds read low 0.966 | S. cerevisiae deletion strains, locus YNL307C, strain MCK1, active compounds read low 0.955 | S. cerevisiae deletion strains, locus YNL322C, strain KRE1 (second series), active compounds read low 0.998 | S. cerevisiae deletion strains, locus YNL322C, strain KRE1, active compounds read low 0.994 and 0.983 | S. cerevisiae deletion strains, locus YNR049C, strain mso1, active compounds read low 1.02 | S. cerevisiae deletion strains, locus YNR052C, strain pop2, active compounds read low 0.992 | S. cerevisiae deletion strains, locus YOL006C, strain TOP1, active compounds read low 0.927 | S. cerevisiae deletion strains, locus YOL012C, strain htz1 0.863 | S. cerevisiae deletion strains, locus YOL147C, strain pex11, active compounds read low 0.991 | S. cerevisiae deletion strains, locus YOR001W, strain rrp6, active compounds read low 1.01 | S. cerevisiae deletion strains, locus YOR061W, strain CKA2, active compounds read low 0.988 | S. cerevisiae deletion strains, locus YOR069W, strain VPS5, active compounds read low 0.983 | S. cerevisiae deletion strains, locus YOR070C, strain gyp1, active compounds read low 0.982 | S. cerevisiae deletion strains, locus YOR080W, strain dia2, active compounds read low 1.01 | S. cerevisiae deletion strains, locus YOR083W, strain WHI5 (second series), active compounds read low 0.998 | S. cerevisiae deletion strains, locus YOR083W, strain WHI5, active compounds read low 0.988 | S. cerevisiae deletion strains, locus YOR106W, strain vam3, active compounds read low 1 | S. cerevisiae deletion strains, locus YOR136W, strain idh2, active compounds read low 0.981 | S. cerevisiae deletion strains, locus YOR144C, strain elg1, active compounds read low 0.989 | S. cerevisiae deletion strains, locus YOR184W, strain ser1, active compounds read low 0.939 | S. cerevisiae deletion strains, locus YOR231W, strain MKK1, active compounds read low 0.988 | S. cerevisiae deletion strains, locus YOR265W, strain rbl2, active compounds read low 1.01 | S. cerevisiae deletion strains, locus YOR270C, strain vph1, active compounds read low 0.969 | S. cerevisiae deletion strains, locus YOR290C, strain snf2, active compounds read low 0.978 | S. cerevisiae deletion strains, locus YOR316C, strain cot1, active compounds read low 0.98 | S. cerevisiae deletion strains, locus YPL051W, strain arl3, active compounds read low 0.987 | S. cerevisiae deletion strains, locus YPL055C, strain LGE1, active compounds read low 1.01 | S. cerevisiae deletion strains, locus YPL078C, strain atp4, active compounds read low 0.969 | S. cerevisiae deletion strains, locus YPL106C, strain sse1, active compounds read low 1.04 | S. cerevisiae deletion strains, locus YPL240C, strain hsp82, active compounds read low 1 | S. cerevisiae deletion strains, locus YPL241C, strain CIN2, active compounds read low 0.978 and 0.994 | S. cerevisiae deletion strains, locus YPL256C, strain CLN2, active compounds read low 1 | S. cerevisiae deletion strains, locus YPR119W, strain clb2, active compounds read low 0.989 | S. cerevisiae deletion strains, locus YPR141C, strain kar3, active compounds read low 0.98 | S. cerevisiae deletion strains, locus YPR163C, strain tif3, active compounds read low 0.989 | S. cerevisiae deletion strains, locus YPR167C, strain met16, active compounds read low 0.986 | S. cerevisiae deletion strains, strain wtn01, active compounds read low 0.984 | S. cerevisiae strains, strain wild type, active compounds read low 1

From PubChem BioAssay AID1159580 (chemical genetic matrix, 2015)
